esBAF inh: SWI/SNF esBAF complex inhibition; AID 602393; 350,000 tested, 2% active; reporter increase, % at 12.5 µM; mouse ES cells, Bmi1-luciferase knock-in reporter, 24 h; 100% = twice the neutral-well signal; in the data active = activation above about 40%; inconclusive = no clear call, values can overlap the other calls;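 note: 0% = median of the plate's neutral control wells and 100% = double that signal; a rise in the Bmi1 reporter signal indicates esBAF inhibition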
AHR act: activates the human aryl hydrocarbon receptor | AID 2796 | P35869 | AHR-responsive luciferase reporter cells, luminescence | activation, % at 5 µM | 320,000 tested, 2.5% active; in the data active = activation above about 47%;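 note: 0% = vehicle wells and 100% = reference agonist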
Target sequence (P35869 whole entry, looked up): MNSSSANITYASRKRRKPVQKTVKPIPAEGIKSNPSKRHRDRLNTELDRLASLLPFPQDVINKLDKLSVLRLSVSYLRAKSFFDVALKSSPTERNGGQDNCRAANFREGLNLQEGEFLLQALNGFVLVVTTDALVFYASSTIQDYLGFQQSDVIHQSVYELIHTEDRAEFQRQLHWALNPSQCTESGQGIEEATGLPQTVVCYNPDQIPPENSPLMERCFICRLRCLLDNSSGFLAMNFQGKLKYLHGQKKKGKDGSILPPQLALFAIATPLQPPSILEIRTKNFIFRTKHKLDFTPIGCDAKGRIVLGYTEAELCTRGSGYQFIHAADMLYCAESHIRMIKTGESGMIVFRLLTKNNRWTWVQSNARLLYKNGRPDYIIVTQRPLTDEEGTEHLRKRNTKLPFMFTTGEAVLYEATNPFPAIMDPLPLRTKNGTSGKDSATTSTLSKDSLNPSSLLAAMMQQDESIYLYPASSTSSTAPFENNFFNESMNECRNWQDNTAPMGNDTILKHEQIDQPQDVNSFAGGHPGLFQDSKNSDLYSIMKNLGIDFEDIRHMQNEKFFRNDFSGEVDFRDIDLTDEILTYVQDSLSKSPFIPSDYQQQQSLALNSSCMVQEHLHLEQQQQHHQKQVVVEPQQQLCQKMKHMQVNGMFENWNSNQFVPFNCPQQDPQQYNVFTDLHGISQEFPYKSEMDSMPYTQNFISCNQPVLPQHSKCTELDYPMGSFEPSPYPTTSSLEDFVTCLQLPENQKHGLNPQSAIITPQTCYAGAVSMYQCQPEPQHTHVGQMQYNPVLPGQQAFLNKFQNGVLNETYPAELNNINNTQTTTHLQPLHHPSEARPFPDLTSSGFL
Wnt act: Wnt/beta-catenin pathway activation. activation, % at 9.35 µM. Wnt/beta-catenin reporter cell assay, activator, plate reader. 300,000 tested, 1.2% active; in the data active = activation above about 30%, passing the limit was not always enough; inconclusive = no clear call, values can overlap the other calls;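 note: 0% = neutral control wells and 100% = positive control wells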
MITF TRPM1 HTS: activators of MITF-driven TRPM1 promoter activity in SK-MEL-5 cells. SK-MEL-5 TRPM1-promoter luciferase, 24 h; % of positive control, neutral wells = 0. activation, % at 12.5 µM. 300,000 tested, 0.75% active;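 active = mean activation of at least 80% with every replicate also reaching 80%; inconclusive = mean reaches 80% but some replicate falls short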;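 note: 0% = neutral control wells and 100% = parthenolide positive control wells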
FXN GAA850 act: activators of GAA850 frataxin (FXN) promoter; 360,000 tested, 0.56% active; activation, % at 6 µM; HEK293 lucGAA850 FXN promoter luciferase reporter, 24 h; percent of 10 µM SAHA response;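 active = activation above the average of all compounds screened plus 3 SD, cutoff fixed separately per campaign, cut at about 7.5% in these data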;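 note: 0% = DMSO wells and 100% = 10 µM SAHA wells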
An asterisk follows results filed as active; u = inconclusive; x = no result shown. In the library only some 4.2% were active in any assay of this set; here they are far more common.

SMILES | esBAF inh | AHR act | Wnt act | MITF TRPM1 HTS | FXN GAA850 act
C[C@@H]1CN([C@@H](C)CO)C(=O)c2cc(C#CC3CC3)cnc2O[C@H]1CN(C)C(=O)Nc1ccccc1 | 0 | x | x | x | x
CCOc1ccc(C(=O)Nc2ncccc2Cl)cc1 | 66* | 8 | x | 73 | 4
Cc1sc2nc(-c3cccnc3)[nH]c(=O)c2c1-c1ccccc1 | 7 | 63* | 2 | -5 | 1
COc1ccc(-n2cnc3cc(C(=O)NCC4CCCO4)ccc32)cc1 (configuration not stated) | -3 | 5 | 2 | -3 | 1
Cc1ccc(S(=O)(=O)N(C)C[C@H]2OCCCC[C@@H](C)Oc3ccc(NS(C)(=O)=O)cc3C(=O)N([C@@H](C)CO)C[C@@H]2C)cc1 | 5 | x | x | x | x
O=C(c1ccc(-c2ccc([N+](=O)[O-])cc2Cl)o1)N1CCOCC1 | x | 11 | 1 | -8 | 2
COc1cc(CNCc2ccccn2)ccc1OCc1ccc(Cl)c(Cl)c1 | 36 | 11 | 25 | 105* | 5
C=CCn1cnc2c(nnn2-c2ccc(Cl)cc2)c1=O | 13 | 84* | 5 | 22 | 0
Cc1nc(N)sc1N=Nc1ccccc1C(F)(F)F | u | -3 | 28 | 159* | 6
N#CCC(=O)N/N=C\c1ccc(OC/C=C/c2ccccc2)cc1 | 11 | 2 | 27 | 122* | -1
CN1CCN(C(=O)C[C@H]2C[C@H]3c4cc(NS(=O)(=O)c5ccc(F)cc5)ccc4O[C@H]3[C@H](CO)O2)CC1 | 3 | x | x | x | x
C[C@@H]1CN([C@H](C)CO)C(=O)Cc2cc(NS(=O)(=O)c3cccs3)ccc2O[C@H]1CN(C)C(=O)Nc1ccccc1 | 2 | x | x | x | x
C[C@@H]1CCCCO[C@H](CN(C)Cc2ccc(Cl)c(Cl)c2)[C@@H](C)CN([C@H](C)CO)C(=O)c2cc(NC(=O)Nc3cccc4ccccc34)ccc2O1 | -6 | x | x | x | x
O=C(C[C@H]1CC[C@@H]2[C@H](COC[C@H](O)CN2Cc2cc(F)cc(F)c2)O1)NC1CCC1 | 2 | x | x | x | x
CC(=O)N(C)C[C@@H]1Oc2cc(C3=CCCC3)ccc2S(=O)(=O)N([C@@H](C)CO)C[C@H]1C | 3 | x | x | x | x
CC(C)(C)NC(=S)NNC(=O)c1ccc2ncccc2c1 | 57* | 7 | 11 | 73 | 5
C=CCCC(=O)Nc1nc(C)c(-c2csc(Nc3cc(Cl)ccc3OC)n2)s1 | -1 | 72* | 7 | -3 | -1
O=Cc1c(-c2ccccc2)nc2ccccn12 | x | 89* | 1 | 8 | 3
COc1ccccc1NC(=O)c1cc2ccccc2nc1C | -1 | 57* | 2 | -10 | 1
CCOC(=O)c1ccc(NCc2nc3ccccc3[nH]2)cc1 | 50* | 14 | u | 57 | 0
CCCc1cc(C(=O)NC2CCCC2)no1 | 30 | 9 | 19 | 50 | 0
C[C@@H]1CN([C@H](C)CO)C(=O)c2cccc(NS(=O)(=O)c3cccs3)c2O[C@@H]1CN(C)S(=O)(=O)c1cccs1 | 10 | x | x | x | x
COC(=O)CSCc1nc2ccccc2[nH]c1=O | 14 | 64* | 1 | x | 3
CCN(CC)S(=O)(=O)c1cccc(C(=O)N/N=C(\C)c2cccs2)c1 | u | 10 | -1 | 101* | 6
O=C(CCCCl)Nc1nc(-c2ccc3c(c2)OCCO3)cs1 | 39 | -7 | 16 | 88* | 3
SMILES | esBAF inh | AHR act | Wnt act | MITF TRPM1 HTS | FXN GAA850 act
CCCC(=O)Nc1ccc(C(=O)Nc2cccc(OC)c2)cc1 | x | 11 | 21 | 25 | 2
CN(C)CC(=O)N1CC[C@@H]2[C@H]1c1cc(Br)ccc1N(C)[C@H]2CO | -3 | x | x | x | x
O=C(/C=C/c1ccc(-c2ccccc2[N+](=O)[O-])o1)c1ccco1 | x | 19 | 172* | -8 | 0
COCC(=O)Nc1ccc2c(c1)C(=O)N(C)C[C@@H](OC)[C@@H](C)CN(CC1CCCCC1)[C@H](C)CO2 | -2 | x | x | x | x
O=C1c2cccc3cccc(c23)C(=O)N1CCCN(C(=O)c1cccs1)c1cccc(F)c1 | -2 | 51* | 2 | -21 | 1
COc1cc(/C=N/NC(N)=S)cc(Br)c1OCc1ccccc1F | x | 54* | -18 | -1 | -2
OCC(O)/C=N/Nc1nc2ccccc2s1 (configuration not stated) | x | 28 | x | -6 | 2
COc1ccc(NC(=O)c2c(NC(=O)CCC(=O)O)sc(-c3ccccc3)c2C)cc1 | x | 10 | 34* | 2 | 2
CCN(CC)CCn1c(NCc2ccc(C)o2)nc2ccccc21 | x | 10 | x | 6 | 1
Fc1ccc(NC(=S)Nc2cccc3ccccc23)cc1 | 29 | 50* | 6 | 5 | 1
Cc1cccc(C(=O)N2CCCC(c3nc(-c4ccc(C)o4)no3)C2)c1 (configuration not stated) | 51* | 3 | 12 | 55 | 5
CCc1noc(C)c1C(=O)Nc1nc2ccc(S(C)(=O)=O)cc2s1 | 27 | 12 | 10 | 28 | 1
C[C@H]1CN([C@@H](C)CO)S(=O)(=O)c2ccc(C3=CCCC3)cc2O[C@@H]1CN(C)Cc1cccc(C(=O)O)c1 | 0 | x | x | x | x
Cn1c2ccccc2c2ncn(CCC3=CCCCC3)c(=O)c21 | 74* | 7 | x | x | 3
Cc1ccccc1NC(=O)C(C)SCc1ccccc1 (configuration not stated) | 8 | 2 | 2 | x | 0
O=C(C[C@H]1CC[C@@H]2[C@H](COC[C@H](O)CN2C(=O)c2ccc3c(c2)OCO3)O1)NCCN1CCCCC1 | -2 | x | x | x | x
CO[C@@H](CN(C)Cc1cc(F)ccc1F)[C@@H](C)CN(C(=O)Nc1ccc(F)cc1)[C@@H](C)CO | 0 | x | x | x | x
CNc1nc(-c2ccc3c(c2)CCN3C(=O)c2ccc(F)cc2)cs1 | 52* | x | -4 | 33 | 0
CCS(=O)(=O)N1Cc2ccccc2CC1C(=O)N(C)CC(=O)Nc1cccc(F)c1 (configuration not stated) | 47* | 0 | -1 | 6 | 2
C[C@@H]1CN([C@@H](C)CO)C(=O)Cc2cc(NC(=O)Nc3ccc(F)cc3)ccc2O[C@H]1CN(C)Cc1ccc(-c2ccccc2)cc1 | -1 | x | x | x | x
O=C1N=C(N2CCCCC2)S/C1=C\c1ccc(Br)cc1 | 31 | 17 | 0 | x | 2
CCOC(=O)Cc1cc(=O)n2[nH]c(-c3ccccc3)cc2n1 | 2 | 4 | -4 | -8 | -2
Cn1ccnc1SCC(=O)c1c[nH]c2ccccc12 | 32 | 70* | 55* | 14 | 6
COc1cccc(Nc2ncnc3sc(C)cc23)c1 | 66* | 16 | 10 | 55 | 4
O=c1oc(CCCO)cc2ccc(/C=C/c3cccc([N+](=O)[O-])c3)cc12 | 49* | -1 | u | 92* | 5
CC(C)NC(=O)N[C@@H]1CC[C@@H](CC(=O)NCCN2CCCC2)O[C@@H]1CO | 4 | x | x | x | x
O=C(C[C@H]1C[C@@H]2c3cc(NS(=O)(=O)c4ccc(F)cc4)ccc3O[C@@H]2[C@H](CO)O1)NCCc1ccccc1 | 5 | x | x | x | x
Cc1noc(C)c1S(=O)(=O)N(C)C[C@H]1OCCCC[C@H](C)Oc2ccc(NS(=O)(=O)c3cccs3)cc2C(=O)N([C@@H](C)CO)C[C@@H]1C | 4 | x | x | x | x

Compound activity deposited in PubChem by several laboratories.
